# The panel holds about 79,000 compounds, 15% with a hit somewhere; the sample as a whole holds those more often. Unmarked numbers belong to inactive results. The source made the active and inactive calls. No stated cut-off is given here; in the data, active means growth inhibition above about 70%; inactive means the rest. Where a SMILES comes first, the peptide text is derived from it. The star is where a group is joined. Boc = CC(C)(C)OC(=O)*; OBn = c1ccc(CO*)cc1
# Assays:
# [1] = NCI Yeast Anticancer Drug Screen. Data for the rad50 strain (AID 155);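 further: 0% = growth of vehicle-only cultures of the same strain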; settings: S. cerevisiae rad50 strain growth inhibition; at 50.0 µM; active compounds read high
# Method in brief: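 Readout: growth inhibition relative to vehicle-treated cultures. Compound exposure was carried out in a genetically defined yeast strain deficient in DNA damage repair.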
# [2] = NCI Yeast Anticancer Drug Screen. Data for the mec2-1 strain (AID 157); settings: S. cerevisiae mec2-1 strain, at 50.0 µM, active compounds read high
# Method in brief: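 Growth inhibition is read against vehicle-treated controls after compound exposure of the mec2-1 yeast strain, which is defective in DNA damage repair or cell cycle control.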
# [3] = NCI Yeast Anticancer Drug Screen. Data for the sgs1 mgt1 strain (AID 161);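 further: 0% = growth of cultures given vehicle only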; settings: S. cerevisiae sgs1 mgt1 strain, at 50.0 µM, active compounds read high
# Method in brief: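 Compounds are added to genetically altered yeast, and growth is compared with cultures given vehicle alone to give percent inhibition.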
# [4] = NCI Yeast Anticancer Drug Screen. Data for the cln2 rad14 strain (AID 165);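 further: 0% = growth equal to vehicle treated cultures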; settings: S. cerevisiae cln2 rad14 strain, at 50.0 µM, active compounds read high
# Method in brief: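 Growth inhibition, relative to vehicle-treated controls, is the read-out. The test organism is a yeast strain with defined genetic alterations, cln2 rad14.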
# [5] = NCI Yeast Anticancer Drug Screen. Data for the bub3 strain (AID 167); settings: S. cerevisiae bub3 mutant strain, at 50.0 µM, active compounds read high
# Method in brief: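 Readout: yeast growth inhibition, expressed relative to vehicle-only wells. The test organism is a mutant strain from a panel with lesions in DNA repair or checkpoint genes.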
# [6] = NCI Yeast Anticancer Drug Screen. Data for the mlh1 rad18 strain (AID 175); settings: S. cerevisiae mlh1 rad18 strain growth inhibition; at 50.0 µM; active compounds read high
# Method in brief: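 Cells of a genetically altered yeast strain, deficient in DNA damage repair, were treated with compound. Their growth was then compared with that of vehicle-treated cultures to give inhibition.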
Structure (SMILES),growth inhibition [1],growth inhibition [2],growth inhibition [3],growth inhibition [4],growth inhibition [5],growth inhibition [6]
NC(N)=NC(N)=NCc1ccccc1,5.45%,-2.45%,4.3%,12.7%,1.85%,0.85%
O=C(Nc1cccc(Cl)c1)C(Br)C(Br)c1ccccc1 (stereo unspecified),97.8% (active),99.2% (active),99.3% (active),99.2% (active),98.5% (active),98.7% (active)
OCCN(CCO)c1ccc(O)cc1,-6.85%,2.3%,-17.1%,13.6%,-3.6%,-11.7%
CCC(=O)OCCCC1CCCO1 (stereo unspecified),7.85%,-0.55%,1.05%,-9.8%,2%,-2.05%
COC(=O)c1cc(C(=O)O)c(=O)n2ccccc12,23%,50%,32.1%,53.2%,35.2%,41.5%
CNC(=O)c1ccccc1CC(O)c1ccccc1 (stereo unspecified),-7.95%,0.65%,4.75%,6.75%,0.9%,8.95%
O=C(O)c1c[nH]c2cc(OCc3ccccc3)ccc2c1=O,-4.1%,-44.4%,-45.5%,-7.15%,-21.1%,7.75%
COc1cc(C=C(C#N)C#N)ccc1OC(=O)c1cc(OC)c(OC)c(OC)c1,-1.5%,-5.6%,15.8%,2.2%,4.45%,-6.25%
NCCN(CCN)/[N+]([O-])=N/O,18.6%,-0.2%,6.3%,-1%,0.65%,16.9%
Cc1ccc(S(=O)(=O)NN=C2C(C)(C)C(=O)C2(C)C)cc1,-1.5%,-1.1%,-32.9%,32.1%,-2.25%,-6.45%
CSc1nc2c(nc(N)n2C2OC(CO)C(O)C(O)C2O)c(=O)[nH]1 (stereo unspecified),-13.7%,8.45%,-1.85%,-1.2%,-6.2%,-8.9%
CC12CCC(=O)N1[C@@H](c1ccccc1)[C@@H](c1ccccc1)O2 (stereo partly specified),25.6%,-12.6%,-0.85%,15.4%,3.65%,5.9%
O=C(O)C1CCC(C(=O)O)S1 (stereo unspecified),1.85%,-10.4%,-0.85%,-13.1%,9.9%,16.1%
COC(=O)/C(=C/c1ccccc1)N(C(C)=O)C(C)=O,0.05%,-1.6%,10.3%,-1.5%,13.4%,8.5%
C=CCNC(=O)/C(C)=C(\C)c1ccc(F)cc1,4.15%,6%,3.2%,-17.7%,2.5%,-4.7%
COC(=O)C1CCC2C3CCCCC3CCC2C1(C)C(=O)OC (stereo unspecified),-7.6%,2%,-4.55%,-28.4%,5.7%,2.05%
CC(=O)c1ccc(NC(=O)/C(=N\NC(N)=O)C(C#N)CC(C)(C)C=O)cc1 (stereo unspecified),29.3%,17.4%,-2.55%,21.1%,33.6%,16.6%
S=C(Cc1cccnc1)N1CCOCC1,-7.85%,41.5%,8.2%,-27.9%,5.15%,45.5%
CSc1ccc(NC(=O)Nc2ccccc2F)cc1,-7.65%,19.1%,17.2%,-20.5%,39.5%,-9.15%
Cc1cc(-c2cc(C)c(N)cc2S(=O)(=O)O)c(S(=O)(=O)O)cc1N,-12.3%,-23.4%,-1.2%,-3.2%,5.8%,1.15%
Nc1ncc2c(n1)CSCC2=O,-9.4%,27.7%,14.1%,-2.7%,16.9%,12%

Structure (SMILES),growth inhibition [1],growth inhibition [2],growth inhibition [3],growth inhibition [4],growth inhibition [5],growth inhibition [6]
Cc1ccc(S(=O)(=O)N/N=C2/C(=N/NS(=O)(=O)c3ccc(C)cc3)c3cccc4cccc2c34)cc1,50%,11.4%,36.7%,8.3%,14.8%,11.3%
NC(=O)C(N)CC(=O)O (stereo unspecified),6.15%,-5.9%,-3.1%,-16.1%,6.5%,11.1%
O=C(OCCNC1CCCCC1)c1ccc([N+](=O)[O-])cc1,8.85%,2.5%,1.45%,-43.5%,-4.5%,11.3%
c1ccc(-n2nc3ccc4nonc4c3n2)cc1,-17.9%,-20.8%,-10.5%,7.4%,-0.05%,-1.55%
Nc1ccc(C(=O)NO)c(O)c1,6.2%,18.9%,-7.55%,-41.8%,18.7%,-6%
CCOC(=O)CC(C(C)=O)C(=O)OCC (stereo unspecified),14.9%,12.3%,-3.55%,-29.6%,5.6%,-1.4%
COc1ccc(NC(=O)CC(=O)N/N=C/c2ccc(N(CCC#N)S(=O)(=O)c3ccccc3)cc2)cc1,-35.5%,-11.8%,-29.5%,8.15%,-11.2%,-2.75%
O=C(O)c1ccccc1N=N/C(=N\Nc1ccccc1C(=O)O)c1ccnc2ccccc12,37.5%,10%,29.3%,11.2%,2.8%,26.9%
Cc1cc(C)c(NC(=O)c2c(Cl)c(Cl)c(Cl)c(Cl)c2C(=O)O)c(C)c1,-4.9%,-4.45%,0.05%,-51.3%,5.5%,0.3%
CC(=O)N1CC/C(=C\c2ccccc2)C1=O,-10.1%,-7.25%,-12.5%,-6.85%,0.25%,-3.2%
C(=C1c2c(ccc3ccccc23)Oc2ccc3ccccc3c21)c1ccccc1,14.3%,10.6%,12.3%,-30.1%,1.65%,14.3%
O=c1c(Cc2ccccc2)coc2ccccc12,30.6%,14.6%,21.4%,-14.2%,27.5%,-1.5%
O=C(O)C(=O)Cc1ccccc1,11.2%,-14.2%,-4.85%,19.9%,0.85%,14.9%
CC(C)CC(NC(=O)OC(C)(C)C)C(=O)NC(CC(=O)OCc1ccccc1)C(=O)OCc1ccccc1 (stereo not drawn) (Boc-Leu-Asp(OBn)-OBn; configuration not given here),26.3%,-7.25%,15.5%,2.2%,15.8%,33.5%
c1ccc(CSc2nc3ccccc3nc2-c2cccs2)cc1,-48.7%,-51.9%,-34.5%,-1.85%,-51.9%,-29.8%
CSC1=C(c2ccc(Cl)cc2)SC(N2CCCCC2)N1c1ccc([N+](=O)[O-])cc1 (stereo unspecified),0.55%,-0.05%,1.7%,5.2%,5.4%,4.9%
COC(=O)c1ccc(C(=O)OC)cc1,-12.2%,-26.1%,15.9%,12.2%,8.95%,11.3%
Cc1ccc(S(=O)(=O)N/N=C2/CC3CCC2C3)cc1 (stereo unspecified),5%,1.3%,-19.7%,-9.4%,17.3%,-15.3%
C/C(=C\CNc1ncnc2c1ncn2C1CCCCO1)COP(=O)(O)O (stereo unspecified),19.6%,6.4%,19.6%,22.2%,-4.8%,27.9%
CC1=NOC2(C1)C(=O)Nc1ccccc12 (stereo unspecified),23.2%,9.5%,8.55%,11.3%,2.85%,18.4%
